PAX8 inh HTS = lowers PAX8-driven luciferase in RMG-I cells; AID 652154; inhibition, % at 12.6 µM; 1.2% of 360,000 active; RMG-I TPO-luciferase reporter, SteadyGlo, 24 h;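 active = mean replicate inhibition at least 60% with every replicate also reaching 60%; inconclusive = only one of the two criteria is met; inactive = mean below 60% and not all replicates reaching 60%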;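 also: luciferase light reporting Pax8 driven TPO promoter activity; plate controls were median of neutral control wells for no effect and mitoxantrone controls for full effect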
LGR2 inh = inhibitors of bursicon-induced Drosophila LGR2 receptor cAMP signaling. HEK293 LGR2, CRE-luciferase, bursicon-stimulated, 4 h. inhibition, % at 9.99 µM. 0.35% of 380,000 active;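 active = drop in luminescence signal, shown as inhibition above about 50% in the replicate tests, limit read from the data, passing the limit was not always enough; inconclusive = probably only some replicates passing the limit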;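 also: agonist challenge used bursicon conditioned medium at about half maximal strength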
EWS-Fli block = inhibitors of EWS/Fli oncoprotein transcriptional activity. A673 NR0B1-luciferase reporter, viability-normalised. inhibition, % at 12.6 µM. 0.67% of 350,000 active. AID 651661;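 active = mean inhibition of at least 50% after viability correction, with every replicate also passing that limit; inconclusive = mean reaches 50% but only one of two replicates passes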;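 also: firefly luciferase signal divided by Alamar Blue viability fluorescence both relative to DMSO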
TROY NFkB inh = inhibitors of TROY-dependent NF-kB signaling; inhibition, % at 10 µM; 0.98% of 360,000 active; Q293 LMP1-TROYcd NF-kB luciferase reporter, 4 h;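 active = compounds whose plate-normalised and pattern-corrected inhibition of the luciferase reporter signal at the single screening dose is 50% or more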
TWEAK Fn14 block = TWEAK-Fn14 signaling inhibition | TWEAK-stimulated Fn14 reporter cells, luciferase luminescence, 8 h | inhibition, % at 10 µM | 2% of 360,000 active; in the data active = inhibition above about 50%
Active calls of the source: *; ? = inconclusive; · = not tested or not shown. The list is not random: actives were taken first. Their share in the collection is about 2.8%.

SMILES | PAX8 inh HTS | LGR2 inh | EWS-Fli block | TROY NFkB inh | TWEAK Fn14 block
CC(=O)c1c(C)[nH]c(C(=O)COc2cc(C)ccc2C(C)C)c1C | · | · | · | 48 | 64*
COc1cccc(-n2nnnc2SCC(=O)Nc2ccccc2OC)c1 | -5 | 13 | -102 | 0 | -1
O=[N+]([O-])c1c(Nc2ccccc2O)cc(Cl)c2nonc12 | 91* | 38 | 66* | 64* | 27
CCOc1ccc(Br)cc1C1=CC(=O)C[C@H](c2ccc(OC)cc2)C1 | 31 | 24 | 57* | 16 | 1
C[C@@H]1CCCCO[C@@H](CN(C)C(=O)Cc2ccccc2)[C@H](C)CN([C@H](C)CO)C(=O)c2cc(NC(=O)c3ccccc3)ccc2O1 | · | 14 | 5 | · | ·
Cc1ccnc(NC(=O)c2cc3ccccc3o2)c1 | 58 | 77* | 75* | 60* | 91*
C[C@H](NC(=O)C[C@@H]1CC[C@H](NS(=O)(=O)c2cccc(F)c2)[C@@H](CO)O1)c1ccccc1 | · | 16 | · | · | ·
Cc1ccc(-c2cn(-c3ccccc3)c(=S)[nH]2)cc1C | -168 | -25 | -26 | 50 | 68*
COc1ccccc1C(=O)Nc1nc2cc3c(cc2s1)OCCO3 | · | · | · | -11 | 11
CC(C)c1nnc(NC(=O)CCc2ccccc2)s1 | -47 | -24 | -23 | -26 | -5
CC(=O)CSc1nc(N)c(C#N)c(-c2cccs2)c1C#N | · | · | · | 12 | 52*
Cn1c(=O)c2c(ncn2CCC(=O)N/N=C/c2cccnc2)n(C)c1=O | -2 | · | 2 | 0 | 84*
CCOC(=O)c1ccc2nc(Nc3nc4ccc(F)cc4s3)sc2c1 | 49 | 30 | 80* | 87* | 99*
CN(C)c1ccc2c(c1)[C@@H]1C[C@H](CC(=O)N3CCc4ccccc4C3)O[C@@H](CO)[C@@H]1O2 | 10 | 2 | 0 | · | ·
C[C@@H]1CN([C@H](C)CO)C(=O)Cc2cc(NC(=O)CCCCCC(=O)Nc3ccccc3N)ccc2O[C@H]1CN(C)S(=O)(=O)c1ccccc1 | 5 | 4 | -9 | · | ·
COC(=O)C1=CN(c2ccc(OC)cc2OC)C(N)=C(C#N)C1c1ccccc1F (stereo unspecified) | 22 | -14 | 53* | · | ·
O=C(CN1c2ccccc2Sc2ccccc21)NNC(=O)Nc1cccc(Cl)c1 | -52 | · | 19 | 53* | 40
Cc1ccc(S(=O)(=O)Nc2ccc3c(c2)C(=O)N([C@H](C)CO)C[C@@H](C)[C@@H](CN(C)C(=O)NC(C)C)OCCCC[C@@H](C)O3)cc1 | 5 | 0 | 22 | · | ·
CC(Oc1ccc(Cl)cc1Cl)C(=O)Nc1ccc2oc(-c3ccncc3)nc2c1 (stereo unspecified) | -13 | · | · | 59* | 54*
COc1ccc(CCN2C(=O)C=CC2=O)cc1OC | 95* | 1 | 25 | -6 | 16
CCOC(=O)C1=C(C)NC(SC)=C(C#N)C1CC(C)C (stereo unspecified) | 23 | 9 | 54* | 11 | 2
C[C@@H]1CCCCO[C@H](CN(C)Cc2ccc(C(=O)O)cc2)[C@@H](C)CN([C@H](C)CO)C(=O)c2cc(NC(=O)Nc3ccc(C(F)(F)F)cc3)ccc2O1 | -14 | -16 | -7 | · | ·
Cc1ccccc1C(=O)N1CCN(c2ccc(NC(=O)c3ccc([N+](=O)[O-])o3)cc2)CC1 | 9 | 1 | 61* | 17 | 10
C[C@H]1CN([C@@H](C)CO)S(=O)(=O)c2ccc(-c3cccc(F)c3)cc2O[C@H]1CN(C)S(C)(=O)=O | 4 | -10 | 9 | · | ·
COc1cccc(-c2cc(-c3cccnc3)nc(N)c2C#N)c1 | -4 | -9 | 7 | -16 | 13
SMILES | PAX8 inh HTS | LGR2 inh | EWS-Fli block | TROY NFkB inh | TWEAK Fn14 block
CC1Cc2ccccc2N1C(=O)Cn1nnc(-c2ccccc2NC(=O)C2CCC2)n1 (stereo unspecified) | · | · | · | 59* | 45
CCOCCOC(=O)C(C)Oc1ccc(Oc2nc(Cl)ccc2Cl)cc1 (stereo unspecified) | 5 | 8 | 14 | -16 | 6
Cc1ccccc1COC(=O)c1cc([N+](=O)[O-])ccc1N1CCOCC1 | 24 | 5 | · | -25 | 4
CC1=NN(c2nc(-c3ccc(C)cc3)cs2)C(=O)C1N=Nc1ccc2ccccc2c1 (stereo unspecified) | · | · | · | -10 | 25
COc1cccc(NC(=O)N(C)C[C@H]2OCc3ccccc3-c3c(n(C)c4ccccc34)C(=O)N([C@@H](C)CO)C[C@H]2C)c1 | 10 | -10 | 4 | · | ·
O=C(C[C@@H]1C[C@H]2c3cc(NS(=O)(=O)c4ccc(F)cc4)ccc3O[C@H]2[C@@H](CO)O1)NCc1ccc(Oc2ccccc2)cc1 | 91* | · | 59* | · | ·
CCCn1c(C)cc(C(=O)COC(=O)c2nccnc2N)c1C | 0 | 31 | -33 | 56* | 72*
COc1ccc(-c2cnc3c(c2)C(=O)N([C@@H](C)CO)C[C@H](C)[C@H](CN(C)C(=O)C2CC2)O3)cc1 | · | -9 | -1 | · | ·
CC(C)n1cnc2c(Nc3cccc(F)c3)nc(NCCO)nc21 | -37 | -4 | -47 | 39 | 30
COc1cccc(-c2ccc3ncnc(NCc4cccc(C)c4)c3c2)c1 | -22 | 14 | 8 | 50* | 63*
O=C(NCc1cccc(Cl)c1)C1Cc2c(-c3cccc(F)c3)ccnc2O1 (stereo unspecified) | -5 | 1 | 2 | 26 | -6
COc1ccc(/C=N/NC(=S)Nc2cccc(C(=O)O)c2)cc1 | -2 | 75* | 2 | -39 | 50*
Cc1ccc(S(=O)(=O)N[C@H]2CC[C@H](CCn3cc(-c4cccc(F)c4)nn3)O[C@H]2CO)cc1 | -21 | 0 | -3 | · | ·
CCCCn1c(NC(=O)c2ccco2)c(S(=O)(=O)c2ccc(C)cc2)c2nc3ccccc3nc21 | 0 | 1 | 3 | 66* | 72*
COCCNC(=O)C[C@@H]1CC[C@H]2[C@H](COc3ccc(NC(=O)c4cnccn4)cc3C(=O)N2C)O1 | -2 | -5 | 4 | · | ·
CN(C)C(=O)[C@H]1[C@H](CO)[C@H]2Cn3c(ccc(C4=CCCCC4)c3=O)[C@@H]1N2Cc1ccncc1 | · | 2 | -2 | · | ·
COc1cccc(-c2ccc3c(c2)[C@H]2[C@H](CCN2S(=O)(=O)c2ccc(F)cc2)[C@@H](CO)N3C)c1 | 67* | 7 | 11 | · | ·
O=[N+]([O-])c1cc([N+](=O)[O-])c2cc3ccccc3nc2c1 | 27 | 11 | 72* | 33 | 93*
COCC(=O)N(C)C[C@@H]1Oc2ncc(-c3ccccc3F)cc2C(=O)N([C@@H](C)CO)C[C@@H]1C | -22 | 1 | 1 | · | ·
COC(=O)C[C@@H]1CC[C@@H]2[C@H](COc3ccc(NC(=O)c4ccc(OC)cc4)cc3C(=O)N2C)O1 | -9 | 8 | 40 | · | ·

From PubChem
